Experimental data: PubChem BioAssay (Tox21)
“And” between values parts separate entries of the source, which are not always exact repeats. Equal entries are not always repeated. Records with an inconclusive call do not appear. A call without a number means that no potency is given here. A structure can be active in one record and inactive in another. The source made the active and inactive calls. Unless noted, calls come from the whole dose curve; as a rule, active = well fitted curve in the direction sought with a large enough effect in the repeat runs; inconclusive = weak or mixed curves; inactive = no such curve, though single readings can be large; an effect the other way counts as inactive or inconclusive.

Key:
[1] = A CellTox Green Cytotoxicity Assay to monitor cytotoxicity in HepG2 cells - 8 hour (AID 1224890); note: nearly all actives have a fitted effect of over 45% in size; note: potency is the fitted concentration of half-maximal effect
Method in brief: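 HepG2 cells, 600/well, preincubated 5 h with CellTox Green dye, then exposed to Tox21 compounds in DMSO at 37 C for up to 40 h. Dead-cell DNA fluorescence read at the indicated time point.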

[2] = qHTS assay to identify small molecule antagonists of the estrogen receptor alpha (ER-alpha) signaling pathway using the BG1 cell line in the presence of 0.1 nM 17-beta-estradiol - cell viability counter screen (AID 1259241); note: nearly all actives have a fitted effect of over 40% in size
Method in brief: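 Cytotoxicity counter-screen: live-cell protease activity measured by fluorescence (30 min reagent step) in the same wells. Cells were VM7Luc4E2 with endogenous ER-alpha and ERE-driven luciferase, treated 22 hr at 37C alongside 0.1 nM 17beta-estradiol final.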

[3] = target: Estrogen receptor (Homo sapiens) (UniProt P03372); test: qHTS assay to identify small molecule antagonists of the estrogen receptor alpha (ER-alpha) signaling pathway using the BG1 cell line in the presence of 0.1 nM 17-beta-estradiol (AID 1259244); note: nearly all actives have a fitted effect of over 50% in size
Sequence of Estrogen receptor (Homo sapiens) (P03372 whole entry, looked up): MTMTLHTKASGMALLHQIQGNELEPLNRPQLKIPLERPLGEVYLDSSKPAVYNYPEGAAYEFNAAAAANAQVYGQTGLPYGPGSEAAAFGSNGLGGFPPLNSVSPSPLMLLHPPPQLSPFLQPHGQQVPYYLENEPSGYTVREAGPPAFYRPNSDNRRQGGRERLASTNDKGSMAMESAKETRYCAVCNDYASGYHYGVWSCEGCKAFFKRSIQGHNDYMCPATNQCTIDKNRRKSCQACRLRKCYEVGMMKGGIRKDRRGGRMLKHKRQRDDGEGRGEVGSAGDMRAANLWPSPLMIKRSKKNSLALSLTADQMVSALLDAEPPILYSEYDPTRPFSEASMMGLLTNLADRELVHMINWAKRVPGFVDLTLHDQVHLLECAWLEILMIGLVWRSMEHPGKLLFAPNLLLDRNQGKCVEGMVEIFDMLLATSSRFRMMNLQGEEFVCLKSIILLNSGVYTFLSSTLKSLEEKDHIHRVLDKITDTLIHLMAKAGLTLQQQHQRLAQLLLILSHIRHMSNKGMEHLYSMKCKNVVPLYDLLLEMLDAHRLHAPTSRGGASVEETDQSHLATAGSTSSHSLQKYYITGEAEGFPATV
Method in brief: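 VM7Luc4E2 cells (endogenous full-length ER-alpha, 4×ERE-luciferase), kept 5 days in phenol red-free, charcoal-stripped FBS medium; 4,000 cells/well. Compounds added with 0.1 nM (final) 17beta-estradiol, 22 hr at 37C; luminescence read with ONE-Glo after 30 min.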

[4] = qHTS assay to identify small molecule HDAC inhibitors (AID 1259364); note: nearly all actives have a fitted effect of over 45% in size; note: potency is the fitted concentration of half-maximal effect
Method in brief: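 Wild-type HCT-116 cells, plated overnight at 37 C, exposed to compounds 2 hr at 37 C; luminogenic HDAC-Glo substrate then added 30 min at room temperature. Luminescence reports relative endogenous class I/II HDAC activity.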

[5] = qHTS assay to identify small molecule HDAC inhibitors - cell viability counter screen (AID 1259365); note: series mostly up to about 92 µM; nearly all actives have a fitted effect of over 50% in size
Method in brief: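 CellTiter-Glo luminescence (30 min, room temperature) reported viability after a 2 h compound exposure at 37 C. Cells: wild-type HCT-116, 1,500 per well, seeded the night before.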

[6] = qHTS assay to identify small molecule agonists of the sonic hedgehog signaling (Shh) pathway - cell viability counter screen (AID 1259366); note: nearly all actives have a fitted effect of over 50% in size; note: potency is the fitted concentration of half-maximal effect
Method in brief: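 Cytotoxicity counter screen: CellTiter-Fluor reagent added after 23 h compound exposure, then 1 h at 37C and fluorescence read. Cells were 3T3 Gli1-Luc, seeded 2,000 per well and dosed 4 h post-plating.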

[7] = qHTS assay to identify small molecule antagonists of the sonic hedgehog signaling (Shh) pathway - cell viability counter screen (AID 1259367); note: nearly all actives have a fitted effect of over 55% in size; note: potency is the fitted concentration of half-maximal effect
Method in brief: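 NIH/3T3-derived Gli1-Luc reporter cells (2,000 per well) rested 4 hr at 37 C, then received DMSO compounds plus conditioned medium. After 23 hr of treatment, CellTiter-Fluor was added for 1 hr at 37C and fluorescence read.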

[8] = qHTS assay to identify small molecule agonists of the sonic hedgehog signaling (Shh) pathway (AID 1259368; calls by dose curve;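 note: NIH/3T3-derived 3T3Gli1-Luc cells carrying a stable Gli1-driven firefly luciferase reporter; series mostly up to about 92 µM; nearly all actives have a fitted effect of over 15% in size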)
Method in brief: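 NIH/3T3-derived 3T3Gli1-Luc cells with stably integrated Gli1-driven firefly luciferase, 2,000 cells/well, compounds added after 4 hr. Incubated 24 hr at 37C, 5% CO2; luminescence read after 30 min with luciferase reagent at room temperature.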

[9] = qHTS assay to identify small molecule antagonists of the sonic hedgehog signaling (Shh) pathway (AID 1259369; calls by dose curve; note: nearly all actives have a fitted effect of over 45% in size; note: potency is the fitted concentration of half-maximal effect)
Method in brief: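 NIH/3T3-derived Gli1-Luc reporter cells plated 4 h, dosed with compound, then stimulated with conditioned medium for 24 h at 37 C. Firefly luciferase luminescence read after 30 min with detection reagent at room temperature.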

[10] = target: Estrogen receptor beta (Homo sapiens) (UniProt Q92731); test: qHTS assay to identify small molecule agonists of the estrogen receptor beta (ER-beta) signaling pathway (AID 1259377; active = well fitted activation curve with a large enough effect in the signal ratio in the repeat runs, not every such curve was filed as active; the % refers to the signal ratio)
Sequence of Estrogen receptor beta (Homo sapiens) (Q92731 whole entry, looked up): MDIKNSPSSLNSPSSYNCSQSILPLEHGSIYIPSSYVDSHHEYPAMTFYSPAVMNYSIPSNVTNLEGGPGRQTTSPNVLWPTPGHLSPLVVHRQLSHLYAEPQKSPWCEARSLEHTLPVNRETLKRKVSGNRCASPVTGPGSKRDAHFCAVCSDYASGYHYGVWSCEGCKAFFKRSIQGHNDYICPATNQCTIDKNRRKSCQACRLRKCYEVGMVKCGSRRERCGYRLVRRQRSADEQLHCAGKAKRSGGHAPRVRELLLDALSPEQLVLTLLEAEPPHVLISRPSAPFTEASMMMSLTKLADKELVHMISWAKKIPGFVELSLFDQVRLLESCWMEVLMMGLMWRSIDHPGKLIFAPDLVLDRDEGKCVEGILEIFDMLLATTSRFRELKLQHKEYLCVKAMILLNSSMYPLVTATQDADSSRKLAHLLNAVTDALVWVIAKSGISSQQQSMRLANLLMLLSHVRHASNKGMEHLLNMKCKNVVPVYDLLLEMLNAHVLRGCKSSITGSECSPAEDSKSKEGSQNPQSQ
Method in brief: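 Ratiometric beta-lactamase FRET read-out came after 2 h substrate loading at room temperature. It followed 16 h compound treatment at 37C of GripTite HEK293T cells carrying a UAS-bla reporter, plated in 2% charcoal-stripped FBS medium.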

[11] = target: Estrogen receptor beta (Homo sapiens) (UniProt Q92731); test: qHTS assay to identify small molecule antagonists of the estrogen receptor beta (ER-beta) signaling pathway (AID 1259378; active = well fitted inhibition curve with a large enough effect in the signal ratio in the repeat runs, not every such curve was filed as active; the % refers to the signal ratio)
Method in brief: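 ER-beta-UAS-bla HEK293T (GripTite) cells in 2% charcoal-stripped FBS medium were preincubated 6 hr at 37C, dosed with compound, then stimulated with 1 nM E2 (final) for 16 hr; beta-lactamase reporter read by B/G FRET fluorescence after 2 hr substrate loading.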

[12] = qHTS assay to identify small molecule agonists of the androgen receptor (AR) signaling pathway in the presence of an antagonist - cell viability counter screen (AID 1259379);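 note: MDA-kb2 human breast cancer cells carrying an MMTV luciferase reporter; series mostly up to about 92 µM; nearly all actives have a fitted effect of over 25% in size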
Method in brief: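 MDA-kb2 cells (MMTV-luciferase, AR/GR), 3,000/well, 5 h attachment, then 3.0 µM nilutamide (final) and compounds at 15 concentrations. Viability by CellTiter-Fluor fluorescence after 16 h at 37 °C, 0% CO2, in the reporter wells.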

[13] = qHTS assay to identify small molecule agonists of the estrogen receptor beta (ER-beta) signaling pathway - cell viability counter screen (AID 1259380); note: nearly all actives have a fitted effect of over 30% in size; note: potency is the fitted concentration of half-maximal effect
Method in brief: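 ER-beta-UAS-bla HEK293T cells in medium with 2% charcoal-stripped FBS, pre-incubated 6 hr, then treated 16 hr at 37C. Cytotoxicity read in the same wells by CellTiter-Glo luminescence after 30 min at room temperature.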

[14] = qHTS assay to identify small molecule antagonists of the estrogen receptor beta (ER-beta) signaling pathway - cell viability counter screen (AID 1259382); note: series mostly up to about 92 µM; nearly all actives have a fitted effect of over 55% in size
Method in brief: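 ER-beta-UAS-bla HEK293T cells in 2% charcoal-stripped FBS medium, treated with compound plus 1 nM 17-beta-estradiol for 16 h at 37C. Viability read by CellTiter-Glo luminescence after 30 min at room temperature in the same wells.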

[15] = target: Estrogen receptor (Homo sapiens) (UniProt P03372); test: qHTS assay to identify small molecule agonists of the estrogen receptor alpha (ER-alpha) signaling pathway in the presence of an antagonist (AID 1259383; calls by dose curve; note: top concentration of the series differs between compounds; nearly all actives have a fitted effect of over 15% in size)
Method in brief: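 VM7Luc4E2 cells express endogenous full-length ER-alpha with an ERE-luciferase reporter and were hormone-deprived for 5 days. Compounds at 15 concentrations were added with 10.0nM ICI-182,780 for 22hr at 37C. Luminescence was read with ONE-Glo.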

[16] = qHTS assay to identify small molecule agonists or antagonists of the thyroid stimulating hormone receptor (TSHR) signaling pathway - wild type cell line counter screen (AID 1259384; calls by dose curve)
Method in brief: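 Wild-type HEK293 cells were plated 18 h at 37 C/5% CO2, pin-dosed with compound plus Ro20-1724 medium, held 30 min at room temperature, then given cAMP-d2 and anti-cAMP-cryptate; fluorescence was read after 1 h. Fifteen concentrations, triplicate.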

[17] = qHTS assay to identify small molecule antagonists of the androgen receptor (AR) signaling pathway using the MDA cell line in the presence of 0.5 nM R1881 - cell viability counter screen (AID 1259242); note: nearly all actives have a fitted effect of over 45% in size
Method in brief: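 MDA-kb2 cells (MMTV-luciferase, AR/GR responsive) were treated with compounds plus 0.5 nM R1881 (final) for 16 hr at 37C, 0% CO2. Viability was then read in the same wells as live-cell protease fluorescence (CellTiter-Fluor, 30 min).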

[18] = target: Androgen receptor (Homo sapiens) (UniProt P10275); test: qHTS assay to identify small molecule antagonists of the androgen receptor (AR) signaling pathway using the MDA cell line in the presence of 0.5 nM R1881 (AID 1259243); note: nearly all actives have a fitted effect of over 50% in size
Sequence of Androgen receptor (Homo sapiens) (P10275 whole entry, looked up): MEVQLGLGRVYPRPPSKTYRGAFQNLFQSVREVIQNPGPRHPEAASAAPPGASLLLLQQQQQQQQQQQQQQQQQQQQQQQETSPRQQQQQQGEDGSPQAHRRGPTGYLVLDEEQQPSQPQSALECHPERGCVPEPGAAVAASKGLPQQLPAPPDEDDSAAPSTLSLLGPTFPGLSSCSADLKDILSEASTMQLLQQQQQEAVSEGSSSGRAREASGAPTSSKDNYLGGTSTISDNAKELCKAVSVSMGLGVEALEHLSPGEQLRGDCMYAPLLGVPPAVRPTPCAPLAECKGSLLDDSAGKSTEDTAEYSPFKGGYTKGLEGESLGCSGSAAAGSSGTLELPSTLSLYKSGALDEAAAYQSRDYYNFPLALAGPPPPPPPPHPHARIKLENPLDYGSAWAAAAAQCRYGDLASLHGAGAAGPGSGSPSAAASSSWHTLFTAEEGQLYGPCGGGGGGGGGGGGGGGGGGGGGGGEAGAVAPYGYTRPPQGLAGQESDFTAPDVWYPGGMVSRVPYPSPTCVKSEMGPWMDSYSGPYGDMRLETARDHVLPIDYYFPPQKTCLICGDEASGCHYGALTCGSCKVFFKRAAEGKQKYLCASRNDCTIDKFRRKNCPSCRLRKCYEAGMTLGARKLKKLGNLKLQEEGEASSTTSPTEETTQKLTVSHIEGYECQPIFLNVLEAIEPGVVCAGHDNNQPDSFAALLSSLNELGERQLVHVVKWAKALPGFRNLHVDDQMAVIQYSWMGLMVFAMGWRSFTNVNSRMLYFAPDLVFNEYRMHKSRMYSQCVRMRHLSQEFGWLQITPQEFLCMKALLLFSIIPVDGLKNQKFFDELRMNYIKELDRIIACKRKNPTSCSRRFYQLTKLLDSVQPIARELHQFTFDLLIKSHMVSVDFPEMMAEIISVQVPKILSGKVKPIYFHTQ
Method in brief: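 MDA-kb2 cells (MMTV-luciferase, responsive to AR and GR) at 3,000/well, rested 5 h at 37C, 0% CO2, then given compounds plus 0.5 nM R1881 (final) for 16 hr. Luciferase read with ONE-Glo after 30 min at room temperature.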

[19] = qHTS assay to identify small molecule phospholipidosis (PLD) inducers (AID 1259344; active = well fitted curve in the direction sought with a large enough effect; an effect the other way counts as inactive or inconclusive)
Method in brief: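 HepG2 cells on collagen I, attached 4 h at 37 C, were co-treated with compound and LipidTOX Red dye for 24 h at 37 C, then fixed with paraformaldehyde plus Hoechst 33342 and imaged by high-content microscopy for phospholipid accumulation.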

[20] = target: Androgen receptor (Homo sapiens) (UniProt P10275); test: qHTS assay to identify small molecule agonists of the androgen receptor (AR) signaling pathway in the presence of an antagonist (AID 1259381; calls by dose curve; note: potency is the fitted concentration of half-maximal effect; nearly all actives have a fitted effect of over 15% in size)
Method in brief: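 MDA-kb2 cells carrying MMTV-luciferase (AR/GR responsive), 3,000 cells/well, co-treated with 3.0 uM nilutamide final. Compounds at 15 concentrations, 16 hr at 37C without CO2. Luciferase luminescence read after 30 min with ONE-Glo.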

Row | SMILES | Potency [1] | Potency [2] | Potency [3] | Potency [4] | outcome [5] | Potency [6] | Potency [7] | Potency [8] | Potency [9] | Potency [10] | Potency [11] | Potency [12] | Potency [13] | Potency [14] | Potency [15] | outcome [16] | Potency [17] | Potency [18] | outcome [19] | Potency [20]
1 | Cc1c(COC(=O)[C@@H]2[C@H](/C=C(\Cl)C(F)(F)F)C2(C)C)cccc1-c1ccccc1 | inactive | inactive | inactive | inactive | inactive | inactive | inactive | inactive | inactive | inactive | inactive | inactive | inactive | inactive | inactive | inactive | – | – | – | –
2 | CCCCN(CC)c1c([N+](=O)[O-])cc(C(F)(F)F)cc1[N+](=O)[O-] | inactive | inactive | – | inactive | inactive | inactive | inactive | inactive | inactive | inactive | inactive | inactive | inactive | inactive | – | – | – | – | – | –
3 | CCCCCc1cc(O)cc(O)c1 | inactive and 38.9 µM (active) | inactive | – | inactive | inactive | inactive and 30.6 µM (active) | 30.6 µM (active) | inactive | 24.4 µM (active) and 19.3 µM (active) | – | – | inactive | inactive | inactive | – | – | inactive | – | – | –
4 | C=C(C)C(=O)OCC1CO1 (configuration not stated) | inactive | – | inactive | inactive | inactive | inactive | inactive | inactive | inactive | inactive | inactive | inactive | inactive | inactive | inactive | – | inactive | – | – | –
5 | Cc1ccc(OP(=O)(Oc2ccc(C)cc2)Oc2ccc(C)cc2)cc1 | inactive | inactive | – | inactive | inactive | inactive | – | inactive | inactive | – | – | inactive | – | inactive | – | inactive | – | – | – | –
6 | Nc1ccc(Cl)cc1N | inactive and 21.9 µM (active) | inactive | – | 19.3 µM (active) | inactive | inactive | inactive | – | inactive and 30.6 µM (active) | – | – | inactive | 54.5 µM (active) | – | – | inactive | – | inactive | inactive | 4.86 µM (active)
7 | NCc1cccnc1 | inactive | inactive | inactive | inactive | inactive | inactive | inactive | inactive | inactive | – | – | inactive | – | inactive | inactive | inactive | – | – | inactive | –
8 | O=C(CCl)c1ccccc1 | inactive | inactive | – | inactive | inactive | inactive | inactive | inactive | – | – | inactive | inactive | – | inactive | – | inactive | – | – | – | –
9 | CN(C)C(=O)Nc1ccc(Cl)cc1 | inactive | inactive | – | inactive | inactive | inactive | – | inactive | inactive | inactive | inactive | inactive | – | inactive | – | inactive | inactive | – | – | –
